The full ranking holds about 25,000 sequences; the median of “ln(normalized median fluorescence intensity)” is about 6.7, and the highest 2% start at about 10. The sample as a whole holds a higher share of the highest values than the screen did.
These sequences were tested on PfHDP1 homeodomain (GST-tagged) (assay: gcPBM binding intensity (ln(normalized median fluorescence intensity)); higher = stronger DNA binding).
How it was run: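 Each value is the highest Masliner-normalised natural-log median intensity across replicate spots of either orientation of a probe. The probes were primer-extended double-stranded 36-bp intergenic genomic sequences on an Agilent 4 × 180k array, alongside negative controls, exposed for 1 h to GST-tagged P. falciparum DNA-binding domains expressed in E. coli. Bound protein was picked up with Alexa488 anti-GST antibody and scanned at 488 nm.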

Row | Sequence | gcPBM binding intensity (ln)
1 | ATATACATATCATGTAGTACAATTTTTTTACTTTTT [XGTACX_site7988] | 6.14
2 | TGATTCACTATAGTAGTGCATATTATATATATATAT [GTGCAC_site9975] | 9.23
3 | AATTAAAAAATTTATGCACACTTTAAAAAAAAAAAA [CACACA_site5962] | 9.66
4 | TGCTTTTCTTTTTGCACACTTATGCATATATATATA [CACACA_site2583] | 10.8
5 | AATAATGTATAATGATGTACAAAAAAGGAAGACATA [XGTACX_site2474] | 7.43
6 | TTTTTATATAACCTTCTTAATTCTTTTTTTTTTTTT [XGTACX_negctrl_site591] | 6.16
7 | ATGTATGTTTGTTATGCACACAAATGCATCTTATTT [CACACA_site8861] | 10.3
8 | AAAAAAAAAAAAGGCACACAAACATATGTAGACATA [CACACA_site2284] | 6.61
9 | TTTTTAAAAAATAAGAAAAAATAAATATATTACAAA [XGTACX_negctrl_site191] | 6.58
10 | AAAATGCATTTGATGTGTACGCATTATAAAGAACAA [XGTACX_site4203] | 7.39
11 | TAGATAAAATGAACATGTACTCATCTTAATATATAT [XGTACX_site34] | 6.23
12 | ATTAAATGCACATATACACACACCCAATTTTAAGTT [CACACA_site3049] | 11.3
13 | TTCTTTTTCCAATTTGCACACCACAAAATTATATAT [CACACA_site2909] | 10.6
14 | AATATACAAAATAAATAAAATATATATATATATATA [CACACA_negctrl_site216] | 9.24
15 | TTTTTGTTACCTATTGTGCACTTCATATAAATTAAA | 10.9
16 | TTATATAAAGAATGTACACACAGAAATGCACCCACA [CACACA_site2282] | 9.38
17 | TAATGTTGAGAATTTTGTACATATAGATCAATTTAT [XGTACX_site5426] | 6.33
18 | ATTTATTTCTTGTTAGTGCACTTTCTTTGGTAAAAT | 10.9
19 | AGAAAGAAGATATATACACACAAAAAAAGATATATA [CACACA_site6779] | 6.75
20 | AGTCTGAATAAAATTACACACATATACCTATAAATA [CACACA_site6929] | 6.4
21 | AAATATTACATTTGTTAAATAATATGTTATACATAA [XGTACX_negctrl_site484] | 5.89
22 | TATATATATATATGTATGCACTTTAATTTTATAAGG | 9.31
23 | CCTAAATTATATTATGCACACTTAAAAATATATTTA [CACACA_site5861] | 9.95

Row | Sequence | gcPBM binding intensity (ln)
24 | GTAATTTTTTTCTATACACACATATCTATAATATAT [CACACA_site7284] | 6.94
25 | AATAAAAAAATATATTGTACTAATAATTATATGTTT [XGTACX_site2246] | 6.47
26 | TGAAATTTGTTATATGCATGTAAAATATTACGACGA [TGCATGCA_site201] | 6.59
27 | TTATATAATTTAATAGTGCAATTATATTAATTTTTC | 8.66
28 | AATTTAATATAATGCACACATAAAAAAAAAATCAAA [CACACA_site1] | 9.95
29 | TGTGCATAAATTTATGCACACATAAAAAAAAAAAAA [CACACA_site8954] | 11
30 | TTGTGTTATCCTTTTTTAGATCAACTATTTTTATTC [CACACA_negctrl_site145] | 6.32
31 | GTGTATTTGGTGCGCACACACATGCAAAAAGAAATA [CACACA_site4768] | 9.15
32 | AAAATTAGATTATGCACACACACTTAAAAATAATAA [CACACA_site1975] | 10.1
33 | AGCTCTTGTCATTTTGCACACACACCCGTATAGGTT [CACACA_site3056] | 10.3
34 | TTGTACAAAAATAATGCACACTATATCAAGTTTTTT [CACACA_site5898] | 10.3
35 | AATTAATAAAAAAGGTGTACAGTAAATGCAATAATC [XGTACX_site7956] | 8.08
36 | ACCCATTGCTCACGTGCACACATAGAAAAATAATTC [CACACA_site4389] | 10.7
37 | ATTAAATGCAGTTCGGTGCATTAAGGTTATGATGAA [GTGCAC_site9883] | 10.7
38 | ATAATGAACAAAGTAGTGCACTTTCCTTATCTTTTC | 10.7
39 | AATATTTTTTTTTAAACATGCATATTTGCATTACCC [TGCATGCA_site437] | 8.67
40 | ATATAATATATATATTGTACATATATTTATAAGCAT [XGTACX_site3726] | 6.5
41 | TCGTATATGGATTTTGCACACAATTTTAATTTAAAT [CACACA_site4635] | 10.7
42 | TGTGTATTTATAAATACACACCAAATGTTAATATAT [CACACA_site6904] | 6.9
43 | TATATAAAAAATAGGTGGTCAACTTAAATATTTTAT [XGTACX_site4495] | 6.46
44 | TTAAAAAAATTAATATGTACATATATTTATATATAT [XGTACX_site5317] | 6.54
45 | AATATAAATAAAAACACACACACACCGATATATATA [CACACA_site5283] | 7.05
